Bioassay records as filed in PubChem BioAssay.
Shown are actives, neighbours in structure and some others; about 21% of the full set was active somewhere.
ClpP mod = qHTS Assay for Activators of ClpP; 1.9% of 340,000 active; purified B. subtilis ClpP, FRET peptide cleavage, 20 min; ATP-dependent Clp protease proteolytic subunit (Bacillus subtilis (strain 168)), P80244; Potency, µM (top dose mostly 57.5 µM), without a hit: at the top dose activity change, negative = active; active = well fitted falling curve with a large enough effect; inconclusive = small, poorly fitted or top-dose-only effect; inactive = no such curve, though single readings can be large or run the other way; also: potency is read from the fitted curve at half-maximal effect; the source files actives as falling curves though it sought activators and does not explain the sign; nearly all actives have a fitted effect of over 65% in size
Target sequence (P80244 whole entry, looked up): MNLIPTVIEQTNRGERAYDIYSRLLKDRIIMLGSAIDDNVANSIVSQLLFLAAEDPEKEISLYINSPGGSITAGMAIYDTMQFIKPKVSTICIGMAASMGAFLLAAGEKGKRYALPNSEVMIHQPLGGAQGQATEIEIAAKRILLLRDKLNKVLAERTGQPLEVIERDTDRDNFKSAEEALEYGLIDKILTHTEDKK
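FRET quenching reversal measured ClpP activation: 10 microg/mL B. subtilis ClpP at pH 8 with the FRET-FV decapeptide, read at 430 nm after 320 nm excitation. The 20-min minus 0-min signal was scaled between DMSO/no-enzyme wells and ADEP (5.8 microM final).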
IL-1B inflam inh = qHTS for Inhibitors of Inflammasome Signaling: IL-1-beta AlphaLISA Primary Screen. activity change, % at 57.5 µM. 4.7% of 360,000 active. AID 743279, 2014. THP-1 LPS/ATP IL-1B secretion, AlphaLISA, 16 h; active compounds read low; in the data active = activity change below about -50%; inconclusive = mostly about -30% to -49%; also: % is scaled to controls: 0 for no effect and ±100 for the full control effect
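THP-1 cells pretreated 1 hr with compounds (up to 57.5 uM final), then stimulated with LPS (250 ng/mL final) plus ATP (1.25 mM final); secreted IL-1B measured by AlphaLISA after 16 hr, decreased signal indicating inhibition.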
D3 antag = qHTS of D3 Dopamine Receptor Antagonist: qHTS; D(3) dopamine receptor (Homo sapiens), P35462; D3R cells, DiscoveRx beta-arrestin luminescence, antagonist mode; active compounds read low; max response, negative = inhibition, %; 2.5% of 360,000 active; in the data active = max response below about -50%; inconclusive = no clear call, values can overlap the other calls; also: % is scaled to controls: 0 for no effect and ±100 for the full control effect
Target sequence (P35462 whole entry, looked up): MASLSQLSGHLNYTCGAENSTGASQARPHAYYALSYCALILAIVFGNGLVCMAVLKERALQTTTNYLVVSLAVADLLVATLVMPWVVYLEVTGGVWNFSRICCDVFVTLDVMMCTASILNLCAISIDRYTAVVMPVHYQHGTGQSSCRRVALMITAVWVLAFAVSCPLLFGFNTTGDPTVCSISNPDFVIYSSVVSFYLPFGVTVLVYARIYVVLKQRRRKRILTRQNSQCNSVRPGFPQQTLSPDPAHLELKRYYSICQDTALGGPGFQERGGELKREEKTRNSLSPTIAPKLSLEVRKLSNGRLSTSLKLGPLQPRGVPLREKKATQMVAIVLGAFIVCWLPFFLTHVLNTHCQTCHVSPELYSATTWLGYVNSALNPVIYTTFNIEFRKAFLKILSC
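Cells plated overnight at 1500 cells/well, then exposed to library compounds with dopamine controls for 90 minutes at 37 degrees C. DiscoveRx reagent added for 30–60 minutes at room temperature; luminescence read, quantitative HTS format.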
D3 ag = qHTS of D3 Dopamine Receptor Agonist: qHTS. 0.58% of 410,000 active. D3R DiscoveRx beta-arrestin cells, luminescence, 90 min. AID 652048, 2013. D(3) dopamine receptor (Homo sapiens), P35462. max activation, %; in the data active = max activation above about 30%; also: 0% is about no effect
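Agonist-mode cell screen: cells plated at 1500/well and incubated overnight at 37 °C, then exposed to library compounds for 90 min at 37 °C. Detection reagent was added for 30–60 min at room temperature, and luminescence was read.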
DT40 TDP1 no CPT = qHTS for Inhibitors of human tyrosyl-DNA phosphodiesterase 1 (TDP1): qHTS in cells in absence of CPT; DT40 Tdp1-/- hTDP1 cells, no CPT, ATP luminescence, 48 h; Potency, µM (series often up to 46.2 µM), inactives show at the top dose activity change, negative = growth inhibition, hits mostly inhibitors; 15% of 420,000 active; AID 686978, 2013; also: potency is read from the fitted curve at half-maximal effect; % is scaled to controls: 0 for no effect and ±100 for the full control effect; nearly all actives have a fitted effect of over 55% in size
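Growth kinetics read by CellTiter-Glo luminescence after ≥48 hr at 37 °C. Cells: DT40 Tdp1-/- stably carrying human TDP1, 400 per well, compound exposure in the absence of CPT (DMSO vehicle).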
DT40 TDP1 CPT = qHTS for Inhibitors of human tyrosyl-DNA phosphodiesterase 1 (TDP1): qHTS in cells in presence of CPT. chicken DT40 Tdp1-/-;hTDP1 cells + 20 nM CPT, ATP luminescence, 48 h. Potency, µM (highest dose often 46.2 µM), for inactives: at the highest dose activity change, negative = growth inhibition, usual class: inhibitors. AID 686979, 2013. 12% of 420,000 active; also: potency is read from the fitted curve at half-maximal effect; % is scaled to controls: 0 for no effect and ±100 for the full control effect; nearly all actives have a fitted effect of over 55% in size
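Cell growth measured by CellTiter-Glo luminescence after a minimum 48 h, 37 C compound exposure with 20 nM CPT in Tdp1-knockout DT40 cells stably expressing hTDP1, seeded 400/well; qHTS titration format.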
* = called active by the depositor; [ ] = dose if it differs, or a comment. Unless noted, calls follow the shape of the dose curve; as a rule, active = well fitted inhibition curve with a large enough effect; inconclusive = small, poorly fitted or top-dose-only effect; inactive = flat fitted curve, though single readings scatter.

What do the screens show for `COc1ccc(CCNC(=O)c2cc(-c3ccccc3)c(N3CCOCC3)s2)cc1OC`?
ClpP mod: -3%; IL-1B inflam inh: -11; D3 antag: 17; D3 ag: 4; DT40 TDP1 no CPT: 16µM*; DT40 TDP1 CPT: 21µM*

What do the screens show for `Cc1ccc(Nc2nnc(SCC(=O)Nc3cccc(S(=O)(=O)N4CCCCC4)c3)s2)cc1`?
ClpP mod: -5%; IL-1B inflam inh: -14; D3 antag: 9; D3 ag: -2; DT40 TDP1 no CPT: 18µM*; DT40 TDP1 CPT: inconclusive

Results for Cc1oc(-c2cccc(NC(=O)C3CCCN(C)C3)c2)nc1CNC(=O)c1coc2c1C(=O)CCC2 (centres undefined) ?
DT40 TDP1 no CPT: 16µM*; DT40 TDP1 CPT: 4%[9.04 µM]

How did Cc1ccc(C)c(S(=O)(=O)N2CCN(C(C)C(=O)Nc3ccccc3-c3ccccc3)CC2)c1 (centres undefined) do in these assays?
ClpP mod: -2%; IL-1B inflam inh: 0; D3 antag: 0; D3 ag: 3; DT40 TDP1 no CPT: 16µM*; DT40 TDP1 CPT: inconclusive

Results for Cc1cc(NC(=O)CSc2nc3cc(C(=O)NCCCOC(C)C)ccc3c(=O)n2Cc2ccco2)no1 ?
ClpP mod: 0%; IL-1B inflam inh: -18; D3 antag: -25; D3 ag: 3; DT40 TDP1 no CPT: inconclusive; DT40 TDP1 CPT: 18µM*

Results for Cn1c(=O)[nH]c(=O)c2c1nc(NCc1ccco1)n2Cc1ccccc1Cl ?
ClpP mod: -3%; IL-1B inflam inh: -10; D3 antag: -11; D3 ag: 5; DT40 TDP1 no CPT: 9%; DT40 TDP1 CPT: 2%

How did Nc1ccc(Cc2ccc(C=O)cc2)cc1 do in these assays?
ClpP mod: 0%; DT40 TDP1 no CPT: 12%; DT40 TDP1 CPT: -6%

Results for Cc1cc(Cl)ccc1OCC(=O)N[C@@H](Cc1ccccc1)c1nc2ccccc2[nH]1 ?
ClpP mod: -5%; IL-1B inflam inh: 16; D3 antag: -19; D3 ag: -3; DT40 TDP1 no CPT: 16µM*; DT40 TDP1 CPT: 21µM*

What do the screens show for `Cc1cccc(CCN2C(N(C)C)=NC[C@@H]2Cc2ccccc2)c1`?
ClpP mod: -5%; IL-1B inflam inh: -59*; D3 antag: inconclusive; D3 ag: -13; DT40 TDP1 no CPT: inconclusive; DT40 TDP1 CPT: inconclusive

Results for Cc1ccc(C#N)c(SCc2ccccc2F)n1 ?
IL-1B inflam inh: -3; D3 antag: 2; D3 ag: 2; DT40 TDP1 no CPT: -2%; DT40 TDP1 CPT: 6%

Results for O=C(COC(=O)CNC(=O)c1ccc(-c2ccccc2)cc1)NCc1ccco1 ?
ClpP mod: -25%; IL-1B inflam inh: 1; D3 antag: 4; D3 ag: -4; DT40 TDP1 no CPT: -21%; DT40 TDP1 CPT: -11%

How did O=C(NCc1ccccc1)C(=O)NCC1COc2ccccc2O1 (centres undefined) do in these assays?
ClpP mod: 0%; IL-1B inflam inh: 64; D3 antag: inconclusive; D3 ag: 0; DT40 TDP1 no CPT: 2.6µM*; DT40 TDP1 CPT: 2.9µM*

Results for O=P(c1ccccc1)(c1ccccc1)c1cc(Br)cc(Br)c1OCCO ?
IL-1B inflam inh: -56*; D3 antag: -15; D3 ag: 8; DT40 TDP1 no CPT: inconclusive; DT40 TDP1 CPT: -4%

Results for O=C(C1CCCN(S(=O)(=O)c2cccc3cccnc23)C1)N1CCN(c2ccccc2F)CC1 (centres undefined) ?
ClpP mod: -2%; IL-1B inflam inh: 14; D3 antag: 11; D3 ag: 1; DT40 TDP1 no CPT: 15µM*; DT40 TDP1 CPT: 23µM*

What do the screens show for `COc1cc(O)sc1C=Nc1ccc(Cl)cc1Cl`?
ClpP mod: 1%; IL-1B inflam inh: -11; D3 antag: 12; D3 ag: 1; DT40 TDP1 no CPT: -5%; DT40 TDP1 CPT: -5%

Results for CCOc1ccc(-n2c(-c3ccccc3)c(C)n3c4c(=O)n(C)c(=O)n(C)c4nc23)cc1 ?
ClpP mod: 1%; D3 ag: -3

What do the screens show for `O=C(NCSc1ccccc1)c1ccccc1`?
ClpP mod: 1%; IL-1B inflam inh: 1; D3 antag: 3; D3 ag: -8; DT40 TDP1 no CPT: -28%; DT40 TDP1 CPT: inconclusive

How did COc1ccc(NC(=O)c2cccc(S(=O)(=O)N3CCCCC3)c2)c(OC)c1 do in these assays?
ClpP mod: -2%; IL-1B inflam inh: 14; D3 antag: -6; D3 ag: -4; DT40 TDP1 no CPT: -19%; DT40 TDP1 CPT: inconclusive

What do the screens show for `COC(=O)c1ccn(-c2nc(-c3ccc(Cl)cc3)cc(C(F)(F)F)n2)n1`?
ClpP mod: inconclusive; D3 ag: 6; DT40 TDP1 no CPT: inconclusive; DT40 TDP1 CPT: inconclusive

What do the screens show for `Cc1cccc(C)c1OCCn1c(C2CC(=O)N(Cc3ccc(F)cc3)C2)nc2ccccc21` (centres undefined)?
ClpP mod: -2%; D3 ag: -8; DT40 TDP1 no CPT: 18µM*; DT40 TDP1 CPT: inconclusive

How did CC(C)[C@@H]1CN=C(N)N1C[C@@H]1CCCN1C[C@H](C)N1C[C@@H](Cc2ccccc2)N(CCc2ccc(Cl)c(Cl)c2)C1=N do in these assays?
ClpP mod: -4%; IL-1B inflam inh: -75*; D3 antag: -60*; D3 ag: -20; DT40 TDP1 no CPT: inconclusive; DT40 TDP1 CPT: inconclusive

How did Cc1ccc(Cn2c(C(C)Nc3nc(-c4ccc(Cl)cc4)cs3)nc3cc(C(=O)NCCCO)ccc32)cc1 (centres undefined) do in these assays?
ClpP mod: -3%; IL-1B inflam inh: 30; D3 antag: 14; D3 ag: -1; DT40 TDP1 no CPT: 8.2µM*; DT40 TDP1 CPT: 10µM*

Results for O=C(CNc1cccc(S(=O)(=O)N2CCCC2)c1)Nc1ccc(F)c(F)c1 ?
ClpP mod: -4%; IL-1B inflam inh: -2; D3 antag: 4; D3 ag: -1; DT40 TDP1 no CPT: inconclusive; DT40 TDP1 CPT: inconclusive

Results for CCN(CC)C(=O)Cn1cc(C(=O)C(=O)NCc2cccs2)c2ccccc21 ?
ClpP mod: 1%; IL-1B inflam inh: -9; D3 antag: -22; D3 ag: 5; DT40 TDP1 no CPT: -15%; DT40 TDP1 CPT: -27%

Results for COc1ccc2cc(CN(C(=O)Nc3ccccc3OC)C3CCCC3)c(=O)[nH]c2c1 ?
ClpP mod: -14%; IL-1B inflam inh: inconclusive; D3 antag: 18; D3 ag: -4; DT40 TDP1 no CPT: inconclusive; DT40 TDP1 CPT: inconclusive

How did Cc1ccc(CNC(C)(C)CO)cc1 do in these assays?
ClpP mod: -1%; IL-1B inflam inh: 16; D3 antag: 0; D3 ag: -6; DT40 TDP1 no CPT: inconclusive; DT40 TDP1 CPT: -3%

How did Cc1ccc(-n2ncc(C(=O)N3CCN(C4CCCCC4)CC3)c2C2CCN(C(=O)OC(C)(C)C)CC2)cc1C do in these assays?
ClpP mod: 2%; D3 ag: -4; DT40 TDP1 no CPT: 7.3µM*; DT40 TDP1 CPT: 8.2µM*

What do the screens show for `COCC(=O)N1CCC2(CCCN(C(=O)Nc3cccc(F)c3)C2)CC1`?
DT40 TDP1 no CPT: 2%; DT40 TDP1 CPT: 1%
